High-throughput results deposited in PubChem BioAssay by several laboratories.
LGR2 inh – Drosophila LGR2 receptor signaling inhibition | HEK293 LGR2, CRE-luciferase, bursicon-stimulated, 4 h | 0.35% of 380,000 active | inhibition, % at 9.99 µM;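 active = drop in luminescence signal, shown as inhibition above about 50% in the replicate tests, limit read from the data, passing the limit was not always enough; inconclusive = probably only some replicates passing the limit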;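 also: agonist challenge used bursicon conditioned medium at about half maximal strength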
CF NFkB block – inhibitors of cystic fibrosis induced NF-kB. KKLEB NF-kB-GFP reporter, PAF-induced, GFP fluorescence overnight. inhibition, % at 5 µM. 0.86% of 360,000 active;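 active = at least 50% inhibition at 5 µM, scaled per plate between neutral and stimulator controls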;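 also: PAF is a Pseudomonas aeruginosa culture filtrate used as stimulus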
TROY NFkB inh – blocks TROY-dependent signaling in reporter cells | AID 1347056 | inhibition, % at 10 µM | Q293 LMP1-TROYcd NF-kB luciferase reporter, 4 h | 0.98% of 360,000 active;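 active = compounds whose plate-normalised and pattern-corrected inhibition of the luciferase reporter signal at the single screening dose is 50% or more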
KKLEB tox – reduces viability of KKLEB cystic fibrosis airway cells. 0.36% of 360,000 active. activity change (cytotoxicity), % at 5 µM. KKLEB CF airway cells viability, ATPlite luminescence, overnight; stronger effect = lower value; cells stimulated with P. aeruginosa culture filtrate. AID 602141;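 active = corrected activity change at or below -50% at 5 µM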
TWEAK Fn14 block – inhibitors of TWEAK-Fn14 interaction signaling; TWEAK-stimulated Fn14 reporter cells, luciferase luminescence, 8 h; inhibition, % at 10 µM; 2% of 360,000 active; AID 1159606; in the data active = inhibition above about 50%
EWS-Fli inh – inhibitors of EWS/Fli oncoprotein transcriptional activity | A673 NR0B1-luciferase reporter, viability-normalised | 0.67% of 350,000 active | inhibition, % at 12.6 µM;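 active = mean inhibition of at least 50% after viability correction, with every replicate also passing that limit; inconclusive = mean reaches 50% but only one of two replicates passes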;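 also: firefly luciferase signal divided by Alamar Blue viability fluorescence both relative to DMSO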
CF NFkB inh conf – confirmation of cystic fibrosis induced NF-kB inhibitors. shares compounds with CF NFkB block. KKLEB CF airway cells, PAF-induced NF-kB-GFP fluorescence, overnight. inhibition, % at 5 µM. 64% of 1,300 active. AID 602472; in the data active = inhibition above about 40%;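 also: stimulus PAF is a Pseudomonas aeruginosa filtrate and not platelet activating factor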
Numbers stand for hits; - = inactive; ? = inconclusive; . = no result given; ! = not active in a repeat. This is a sample that favours compounds with a hit; in the whole collection about 2.6% have one here.

SMILES	LGR2 inh	CF NFkB block	TROY NFkB inh	KKLEB tox	TWEAK Fn14 block	EWS-Fli inh	CF NFkB inh conf
COc1cc(NC(=O)c2csc(-c3ccncc3)n2)cc(C(=O)Nc2cccc(C(F)(F)F)c2)c1	-	57!	-	-	-	-	71
COc1cccc(S(=O)(=O)N2CC[C@H]3[C@H](CO)Nc4ccc(Br)cc4[C@H]32)c1	-	.	.	.	.	-	.
CCCC#Cc1ccc2c(c1)O[C@@H](CN(C)C(=O)Nc1ccccc1F)[C@@H](C)CN([C@@H](C)CO)S2(=O)=O	-	.	.	.	.	-	.
CCOC(=O)C1CCN(c2cc3c(cc2NC(=O)c2ccc(OC)c(OC)c2)n(C)c(=O)n3C)CC1	-	54.4	-	-	-	.	-
CCCN(CCC)c1ncnc2nc[nH]c12	-	65.7	50.2	-	62.8	-	79.5
COc1cc(C2c3cc4c(cc3C3OC(=O)C2C3CO)OCO4)cc(OC)c1OC (stereo unspecified)	-	53.3	-	-	-	-	74.5
CO[C@H]1CN(C)C(=O)c2ccc(NC(=O)Cc3ccccc3)cc2OC[C@H](C)NC[C@H]1C	-	.	.	.	.	-	.
CCCCCCN(C(=O)CCCCCN1C(=O)NC(c2ccc(-c3ccccc3)cc2)C(C(=O)OCc2ccccc2)=C1C)C(C(=O)NCCCC)c1ccc(OCC(=O)OC)c(C(=O)OC)c1 (stereo unspecified)	-	.	.	.	.	-	.
COc1cc(/C=C/C(=O)c2ccc3c(c2)OCO3)cc(OC)c1OC	-	-	-	-	-	.	.
Cc1cccc(N2CCN(C(=O)CCn3c(=S)[nH]c4cc5c(cc4c3=O)OCO5)CC2C)c1 (stereo unspecified)	.	69.0	-	-	-	.	101.2
CCC1CCc2c(sc(NC(=O)c3cnccn3)c2C(N)=O)C1 (stereo unspecified)	-	65	-	-	-	-	-
Cc1ccc(S(=O)(=O)Nc2ccc3c(c2)C(=O)N([C@@H](C)CO)C[C@H](C)[C@H](CN(C)C(=O)Nc2ccccc2)OCCCC[C@H](C)O3)cc1	-	.	.	.	.	-	.
NS(=O)(=O)c1ccc(CCNC(=O)c2ccncc2)cc1	-	-	-	-	-	-	.
COc1ccc(Cl)cc1NC(=O)CN(C)C(=O)c1cc(-c2ccncc2)nc2ccccc12	-	61	-	-	-	-	-
Cn1cc(Br)c(C(=O)Nc2sc3c(c2C#N)CCC3)n1	-	-	-	-	-	-	.
CC(=O)Nc1cccc(NC(=O)c2cc(-c3cccnc3)nc3ccc(Cl)cc23)c1	-	-	-	-	-	-	.
Cc1ccc(NS(=O)(=O)c2ccc(-c3cnc(C4CC4)o3)cc2)c(C)c1	-	65	-	-	-	52	65
O=c1oc2ccccc2cc1-c1ccc(O)cc1	.	-	-	-	-	-	.
Cc1ccc(-c2nnc(N3CCCCC3)c3ccccc23)cc1S(=O)(=O)N(C)C	-	-	-	-	-	-	.
Cc1cccc(N2CCN(C(=O)c3ccc(S(=O)(=O)N(C)c4ccccc4)cc3)CC2)c1C	.	54	-	-	61	-	44
CCCCCC(=O)NC1CCCCN(C)C1=O (stereo unspecified)	-	.	.	.	.	-	.
COC1(OC)C=CC(=O)C=C1NC(=O)c1ccccc1OC(C)=O	-	66.1	-	-	63.4	55.2	68.8
COc1ccc(NC(=O)Nc2ccc3c(c2)CC(=O)N([C@@H](C)CO)C[C@@H](C)[C@H](CN(C)Cc2ccc(Cl)c(Cl)c2)O3)cc1	-	.	.	.	.	-	.
Cn1cc([N+](=O)[O-])c(C(=O)Nc2sc3c(c2C#N)CCC3)n1	-	57.9	-	-	-	.	-
O=C(CC(Nc1cccc(Cl)c1Cl)C(=O)O)c1ccccc1 (stereo unspecified)	-	-	-	-	-	-	.
CCCN(C)C[C@@H]1Oc2ncc(-c3cccc(OC)c3)cc2C(=O)N([C@H](C)CO)C[C@@H]1C	-	.	.	.	.	-	.
Cc1cccc(S(=O)(=O)N(C)C[C@@H]2OCc3cn(nn3)CCCC(=O)N([C@@H](C)CO)C[C@@H]2C)c1	-	.	.	.	.	-	.
O=C1Cc2c([nH]c3ccc(Br)cc23)-c2ccccc2N1	-	85	-	-	79	-	106
